Laboratory results from PubChem BioAssay (EPA / NIEHS).
The source made the active and inactive calls. The calls were made as follows: active = hit-call score of the fitted dose curve at least 0.9, where 1 is the maximum; inactive = score below 0.9.

Columns and labels:
Details in all cases: mRNA level, 48 h; actives raise or lower the signal
[1] = read-out: cysteine-aspartic acid protease (CASP8), CASP8 (gene 841); assay: LTEA_HepaRG_CASP8: Life Technologies and Expression Analysis (LTEA) Assay for cysteine-aspartic acid protease (CASP8) using HepaRG (AID 2283480)
Method in brief: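 CASP8 transcript measured by TaqMan qRT-PCR with ACTB/GAPDH/POLR2A normalization, after 48 h chemical exposure of HepaRG cells in serum-free induction medium. Eight concentrations, top 100 uM, half-log steps, 0.5% DMSO vehicle; fits in both directions versus DMSO.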

[2] = read-out: Cytochrome P450 (CYP2B6), CYP2B6 (gene 1555); assay: LTEA_HepaRG_CYP2B6: Life Technologies and Expression Analysis (LTEA) Assay for Cytochrome P450 (CYP2B6) using HepaRG (AID 2283481)
Method in brief: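 Differentiated HepaRG cells, serum-free induction medium, exposed 48 h in duplicate to 8-point half-log concentrations from 100 uM in 0.5% DMSO. CYP2B6 mRNA by qRT-PCR, normalized to ACTB, GAPDH, POLR2A; bidirectional fit versus DMSO.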

[3] = read-out: Cytochrome P450 2C19 (Homo sapiens) (UniProt P33261); assay: LTEA_HepaRG_CYP2C19: Life Technologies and Expression Analysis (LTEA) Assay for CYP2C19 using HepaRG (AID 2283482)
Method in brief: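 Differentiated human HepaRG cells were exposed for 48 h in serum-free induction medium to 8 concentrations (top 100 uM, half-log steps, 0.5% DMSO). CYP2C19 mRNA was measured by qRT-PCR, normalized to ACTB/GAPDH/POLR2A, and fitted bidirectionally against DMSO.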

CYP2C8 (gene 1558) = assay: LTEA_HepaRG_CYP2C8: Life Technologies and Expression Analysis (LTEA) Assay for CYP2C8 using HepaRG (AID 2283483)
Method in brief: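 CYP2C8 expression measured by TaqMan qRT-PCR and normalized to three housekeeping genes. HepaRG cultures were treated for 48 h with an eight-point half-log series topping at 100 uM, vehicle 0.5% DMSO, duplicates; fitted both directions against DMSO.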

CYP2C9 (gene 1559) = assay: LTEA_HepaRG_CYP2C9: Life Technologies and Expression Analysis (LTEA) Assay for CYP2C9 using HepaRG (AID 2283484)
Method in brief: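 CYP2C9 transcript level, quantified by TaqMan qRT-PCR against three housekeeping genes, was fitted bidirectionally relative to 0.5% DMSO. HepaRG cultures were treated 48 h, in duplicate, at eight half-log concentrations topping at 100 uM.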

CYP2E1 (gene 1571) = assay: LTEA_HepaRG_CYP2E1: Life Technologies and Expression Analysis (LTEA) Assay for CYP2E1 using HepaRG (AID 2283485)
Method in brief: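 Assay uses 48 h exposure of HepaRG hepatic cells, eight concentrations to 100 uM. Expression of CYP2E1 is quantified by TaqMan qRT-PCR with ACTB, GAPDH and POLR2A normalization; curves fitted in both directions relative to vehicle.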

CYP4A11 (gene 1579) = assay: LTEA_HepaRG_CYP4A11: Life Technologies and Expression Analysis (LTEA) Assay for CYP4A11 using HepaRG (AID 2283486)
Method in brief: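 Differentiated HepaRG cells, serum-free induction medium, exposed 48 h in duplicate to 8-point half-log series from 100 uM in 0.5% DMSO. CYP4A11 mRNA measured by qRT-PCR, normalized to ACTB, GAPDH, POLR2A; bidirectional fit versus DMSO.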

[4] = read-out: Cytochrome P450 3A4 (Homo sapiens) (UniProt P08684); assay: LTEA_HepaRG_CYP3A4: Life Technologies and Expression Analysis (LTEA) Assay for CYP3A4 using HepaRG (AID 2283487)
Method in brief: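 Differentiated HepaRG cells, plated 48 h, then dosed 48 h in serum-free induction medium with 0.5% DMSO, 8 half-log concentrations up to 100 uM, duplicate. CYP3A4 mRNA by qRT-PCR, normalized to ACTB/GAPDH/POLR2A; bidirectional fit versus DMSO.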

[5] = read-out: DNA damage-inducible transcript 3 (DDIT3), DDIT3 (gene 1649); assay: LTEA_HepaRG_DDIT3: Life Technologies and Expression Analysis (LTEA) Assay for DNA damage-inducible transcript 3 (DDIT3) using HepaRG (AID 2283488)
Method in brief: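 Eight-point concentration-response (100 uM highest, half-log dilutions) in HepaRG, 48 h, duplicate wells. Endpoint: qRT-PCR mRNA, normalized (ACTB, GAPDH, POLR2A), bidirectional fitting with DMSO as baseline.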

Measured: AC50

Sequence of Cytochrome P450 2C19 (Homo sapiens) (P33261 whole entry, looked up): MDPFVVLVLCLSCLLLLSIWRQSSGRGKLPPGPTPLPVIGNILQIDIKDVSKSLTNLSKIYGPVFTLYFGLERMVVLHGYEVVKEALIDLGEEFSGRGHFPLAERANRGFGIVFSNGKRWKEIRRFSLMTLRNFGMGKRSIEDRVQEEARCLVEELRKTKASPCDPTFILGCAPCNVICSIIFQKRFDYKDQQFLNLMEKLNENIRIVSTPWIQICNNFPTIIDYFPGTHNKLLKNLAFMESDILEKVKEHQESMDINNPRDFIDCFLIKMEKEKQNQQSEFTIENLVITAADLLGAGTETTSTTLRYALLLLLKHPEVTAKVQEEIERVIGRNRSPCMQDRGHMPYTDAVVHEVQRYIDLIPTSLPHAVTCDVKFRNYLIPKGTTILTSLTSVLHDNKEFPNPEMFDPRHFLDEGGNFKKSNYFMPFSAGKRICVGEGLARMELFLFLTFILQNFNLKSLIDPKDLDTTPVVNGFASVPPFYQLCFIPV
Sequence of Cytochrome P450 3A4 (Homo sapiens) (P08684 whole entry, looked up): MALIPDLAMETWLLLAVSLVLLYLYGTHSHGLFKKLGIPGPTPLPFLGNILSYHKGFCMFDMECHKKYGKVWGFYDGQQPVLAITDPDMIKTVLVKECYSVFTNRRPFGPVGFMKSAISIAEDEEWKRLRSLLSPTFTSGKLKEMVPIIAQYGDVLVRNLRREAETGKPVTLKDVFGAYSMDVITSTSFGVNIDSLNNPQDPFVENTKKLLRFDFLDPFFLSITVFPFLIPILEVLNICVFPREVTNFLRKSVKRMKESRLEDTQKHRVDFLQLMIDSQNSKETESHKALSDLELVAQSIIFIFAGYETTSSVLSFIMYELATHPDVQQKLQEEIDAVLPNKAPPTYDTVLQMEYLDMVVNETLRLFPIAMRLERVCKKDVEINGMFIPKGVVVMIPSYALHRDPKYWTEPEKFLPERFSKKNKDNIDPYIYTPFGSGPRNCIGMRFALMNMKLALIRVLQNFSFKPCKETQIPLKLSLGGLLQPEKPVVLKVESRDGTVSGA

COC(=O)NC(=S)Nc1ccccc1NC(=S)NC(=O)OC
active: [2] 9.55 µM | [3] 13.7 µM | CYP2E1 (gene 1571) 26.8 µM | [4] 6.29 µM
inactive: all other assays above

Cc1cnc(C2=NC(C)(C(C)C)C(=O)N2)c(C(=O)O)c1 (stereo unspecified)
inactive: all assays above

CCCN(CC)CC1COC2(CCC(C(C)(C)C)CC2)O1 (stereo unspecified)
active: [2] 50 µM
inactive: all other assays above

CCSC(=O)N1CCCCCC1
active: [2] 2.93 µM | [4] 30 µM
inactive: all other assays above

CCOc1nc(F)cc2nc(S(=O)(=O)Nc3c(Cl)cccc3Cl)nn12
active: [2] 13.2 µM | CYP2E1 (gene 1571) 20.3 µM | [4] 1.85 µM
inactive: all other assays above

Cc1nc(N(C)C)nc(OC(=O)N(C)C)c1C
active: [2] 8.42 µM | [3] 19.7 µM | CYP2C8 (gene 1558) 9.92 µM | [4] 40.7 µM
inactive: all other assays above

CC(C)C1(C)N=C(c2ncccc2C(=O)O)NC1=O (stereo unspecified)
inactive: all assays above

CN/C(=N\[N+](=O)[O-])NCc1cnc(Cl)s1
active: [2] 30.8 µM | CYP2E1 (gene 1571) 50 µM
inactive: all other assays above

CCCCC(O)(Cn1cncn1)c1ccc(Cl)cc1Cl (stereo unspecified)
inactive: [1]
active: [2] 80.1 µM | [3] 83.2 µM | CYP2C8 (gene 1558) 78.5 µM | CYP2C9 (gene 1559) 73.8 µM | CYP2E1 (gene 1571) 46.4 µM | CYP4A11 (gene 1579) 59 µM | [4] 85.6 µM | [5] 77.4 µM
